Bioassay records from PubChem BioAssay.
ELG1 DNA repair = ELG1-dependent DNA repair inhibition; HEK293T ELG1-luciferase reporter, luminescence, 16 h; DNA damage induced by 5-fluorouridine; Potency, µM (highest dose often 46.1 µM), for the others: top-dose activity change, negative = inhibition, actives largely listed as inhibitors; actives 2.3% (n = 330,000); AID 504467; also: % is scaled to controls: 0 for no effect and ±100 for the full control effect; nearly all actives have a fitted effect of over 55% in size
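Overnight (16 hr) co-exposure of 2,000 cells/well to 5-fluorouridine and compound at 37 °C preceded detection. Luciferase was quantified via ONE-Glo luminescence; loss of signal denotes inhibition.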
A549 tox = kills or reduces viability of A549 cells in Nrf2 counter-screen. A549 ARE-Fluc cells, CellTiter-Fluor viability, 18-24 h. Potency, µM (top dose mostly 46 µM), without a hit: at the top dose activity change, negative = cytotoxicity, most hits filed as inhibitors. actives 0.16% (n = 390,000); also: % is scaled to controls: 0 for no effect and ±100 for the full control effect
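A549 ARE-Fluc cells in 5% FBS OPTI-MEM, 5000 cells/well, rested 2 h then exposed to compounds in concentration-response for 18-24 h at 37 °C. Viability by CellTiter-Fluor fluorescence (Ex 405/Em 525) after 30 min; luciferase luminescence (BugLite, 15 min, RT) read afterwards.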
Nrf2 activator = activates Nrf2 signaling | AREc32 ARE-luciferase reporter (MCF7-derived line), luminescence, 24 h | Potency, µM (series often up to 46.1 µM), for the others: at the top dose activation, actives largely listed as activators | actives 0.31% (n = 410,000); also: % of control where 0% means no effect; nearly all actives have a fitted effect of over 65% in size
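ARE activation measured as luciferase luminescence (Steady-Glo, 30 min RT) in AREc32_Fluc cells after 24 hr compound exposure at 37 deg C, 5% CO2; cells seeded overnight at 1000/well in OPTI-MEM, 5% FBS.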
Nrf2 inh = Nrf2 pathway inhibition. A549 ARE-Fluc reporter, luciferase luminescence, 18-24 h. actives 2.1% (n = 360,000). Potency, µM (top dose mostly 46 µM), inactives show at the top dose activity change, negative = inhibition, most hits filed as inhibitors; also: % is scaled to controls: 0 for no effect and ±100 for the full control effect; nearly all actives have a fitted effect of over 60% in size
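A549 ARE_Fluc cells, 5000/well, 5% FBS OPTI-MEM; compounds in dose-response, 18-24 h at 37 °C/5% CO2; CellTiter-Fluor viability read (Ex 405/Em 525), then BugLite luciferase luminescence = Nrf2 activity.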
Active calls of the source: *; ? = inconclusive; . = no result shown; [ ] = remark or other dose. Shown are actives, neighbours in structure and some others; about 3.7% of the full set was active somewhere. Calls follow the shape of the dose curve; as a rule, active = well fitted curve in the direction sought with a large enough effect; inconclusive = small, poorly fitted or top-dose-only effect, or another doubt; inactive = no such curve, though single readings can be large; an effect the other way counts as inactive or inconclusive. Potency is read from the fitted curve at half-maximal effect.

SMILES | ELG1 DNA repair | A549 tox | Nrf2 activator | Nrf2 inh
O=C1[C@@H](Oc2ccccc2)[C@@H](c2cnc3ccccc3c2)N1c1ccccc1 | 16µM* | -10% | 4% | -1%
CC/C=C/C(=O)N1CC2(CC(c3cccc(NC(=O)COc4ccc(Cl)cc4)c3)=NO2)C[C@H]1C(N)=O (some centres not stated) | 16µM* | 6% | 7% | 4%
CCN(CC(=O)Nc1ccc2c(c1)OCCO2)C(=O)/C=C/c1cc(Br)ccc1OC | . | . | -1% | .
COCCCN(C(=O)c1ccco1)c1nc(-c2cc(OC)ccc2OC)cs1 | ? | -10% | 0% | -18%
COc1ccc(NC(=O)C2CCN(S(=O)(=O)c3ccc4c(c3)NC(=O)C(C)S4)CC2)cc1 (configuration not stated) | ? | -3% | 1% | 23µM*
Nc1c(N2CCCC2)cc(Cl)c2nonc12 | ? | ? | 1% | 16µM*
CCN1CCN(C(=O)c2ccc3c(c2)N(Cc2cccc(Cl)c2)C(=O)c2ccccc2S3=O)CC1 (configuration not stated) | . | 7% | 0% | .
COc1ccc(OC)c(NC(=O)COC(=O)c2c3c(nc4ccccc24)CCCC3)c1 | 12µM* | -18% | -2% | .
O=C(Nc1ccc(Cl)cc1)C1CCN(S(=O)(=O)c2ccc(Br)s2)CC1 | . | -26% | 9% | 23µM*
Cc1ccc(S(=O)(=O)N2CCC(c3nnc(-c4cccc(C)c4)o3)CC2)cc1 | . | -6% | 21% | ?
CSc1ccc(-c2nc3ncccn3c2Nc2ccc(C)c(C)c2)cc1 | . | -1% | 1% | -24%
COc1ccc2c(c1)c(/C=C/c1cc[n+](C)cc1)cn2C | ? | -1% | 8% | 12µM*
C=CCn1c(N2CCN(c3ccc(OC)cc3)CC2)nc2c1c(=O)n(C)c(=O)n2C | 16µM* | -5% | 2% | ?
CC(C)[C@H](NC(=O)N1CC(=O)Nc2ccccc21)C(=O)N[C@@H](C(=O)O)c1ccccc1 | 27% | -3% | 0% | -9%
NC(=S)n1[nH]c(-c2ccc([N+](=O)[O-])cc2)c(N=Nc2cccc([N+](=O)[O-])c2)c1=O | 3.3µM* | ? | 4%[9.22 µM] | 16µM*
COC(=O)CC1C(=O)NCCN1Cc1cn(-c2ccc(C)cc2)nc1-c1cccc(C)c1 (configuration not stated) | -13% | -3% | 2% | 13%
COc1cc2nc(NC(=O)c3ccc(F)cc3Cl)sc(=O)c2cc1OC | 18% | 2% | 0% | 6.5µM*
O=C(NNc1ccc(Cl)nn1)c1ccc(Cl)cc1 | -1% | 8% | 3% | -1%
CN(c1ccccc1)S(=O)(=O)c1cccc(NC(=O)C2=NNC(=O)CC2)c1 | 16µM* | 0% | 0% | ?
Cc1ccnc(N2CCC(C(=O)Nc3ccc(Oc4ccccc4)cc3)CC2)n1 | -1% | 0% | 0% | -11%
COC(=O)c1nc(Nc2cc(F)cc(F)c2)nc(NC2CCCC2)n1 | . | 1% | . | 17%
O=C(O)c1cc2ccccc2c(N=Nc2cccnc2)c1O | -6% | ? | 22% | 18µM*
COc1ccc(CC(=O)Nc2cccc(-c3nnc(-c4ccccc4)o3)c2)cc1OC | 5µM* | ? | 0% | ?
CCOc1ccc(C(=O)Nc2ccc(-c3nc4cc(C(C)C)ccc4o3)cc2)cc1Cl | . | -4% | 4% | -27%
Cc1ccc(Oc2nnc(-c3cccs3)c3ccccc23)cc1C | -6% | -8% | 1% | 18µM*
SMILES | ELG1 DNA repair | A549 tox | Nrf2 activator | Nrf2 inh
CCc1nnc(NC(=O)c2ccc(Cl)c(S(=O)(=O)N3CCc4ccccc43)c2)s1 | 23µM* | -14% | 0% | .
COc1ccc(NC(=S)N2CCC(C(=O)c3ccc(OC)cc3)CC2)cc1 | 23µM* | 2% | 5% | ?
COc1ccc(-c2ccc3ncnc(NCCc4cnc[nH]4)c3c2)cc1OC | . | ? | . | -17%
CCOC(=O)c1c(NC(=O)CN2CCN(C(=O)c3ccco3)CC2)sc2c1CCCC2 | 21µM* | 8% | 0% | -6%
CCCNC(=O)COC(=O)c1ccccc1C(=O)c1ccc(Cl)c([N+](=O)[O-])c1 | ? | 1% | ? | -19%
COc1ccc(C2Nc3ccccc3C(=O)N2Cc2ccccc2)cc1COc1cccc(Cl)c1 (configuration not stated) | . | 3% | . | -12%
O=c1[nH][nH]c2c1C(C1CCCCC1)OC(C1CCCCC1)C2 (configuration not stated) | . | . | 6% | .
Cc1cccc(-n2ncc3c2CCCC3NC(=O)c2ccncc2)c1C (configuration not stated) | . | . | 0% | .
O=C(CCCN1C(=O)/C(=C\c2ccccc2)SC1=S)N1CCOCC1 | 18µM* | -21% | ? | ?
Cc1nn(Cc2ccc(F)cc2)c(C)c1NC(=O)c1cnn2c1NC(c1cccs1)CC2C(F)(F)F (configuration not stated) | ? | 4% | 0% | -14%
C[C@@H]1CN([C@H](C)CO)C(=O)c2cc(Br)cnc2O[C@@H]1CN(C)C(=O)c1cccc(F)c1 | . | . | -1% | .
COc1ccccc1CNC(=O)COC(=O)c1c(C)nn(-c2ccccc2)c1Cl | ? | -7% | 0% | ?
c1cncc(-c2nc(N3CCOCC3)c3ccccc3n2)c1 | -8% | -1% | 0% | ?
COc1ccc(CCNC(=O)CCCCCn2c(=O)[nH]c3cc(OC)c(OC)cc3c2=O)cc1OC | . | 7% | -1% | 11%[9.27 µM]
Clc1ccc(-c2csc(N/N=C/c3cccnc3)n2)c(Cl)c1 | -27% | 2% | 5% | 13µM*
CCOC(=O)c1cc2cc(OC)ccc2[nH]1 | ? | 1% | 5% | -17%
CCOc1ccc(CCNC(=O)c2ccc(Cl)c(S(=O)(=O)N3CCOCC3)c2)cc1OCC | 16µM* | -4% | 3% | ?
COc1nc(-c2cccc([N+](=O)[O-])c2)nc2ccccc12 | -7% | 10% | 0% | 1%
CCc1nc(CNC(=O)C2CCC(=O)N(Cc3cccc(OC)c3)C2)no1 (configuration not stated) | ? | 0% | 0% | 4%
CS(=O)(=O)c1cccc(C(=O)Nc2cccc(S(=O)(=O)N3CCCC3)c2)c1 | -18% | -7% | 0% | ?
Cc1cc(C)n(-c2nc(NC(C)C)nc(NC(C)C)n2)n1 | 2.9µM* | 0% | 0% | ?
CC(C)[C@@H]1CC[C@@H](C)C[C@H]1OC(=O)C[n+]1cc(-c2ccc(Cl)cc2)n2c1CCCCC2 | 21µM* | -13% | -2% | ?
CCc1ccccc1NC(=O)Nc1ccc2snnc2c1 | . | -1% | 0% | -26%
